# Results published in PubChem BioAssay (NCI).
# The panel holds about 83,000 compounds, 20% with a hit somewhere; the sample as a whole holds those more often.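 Cells were grown in 96-well plates and exposed to the test compound at a single concentration for 48 hours; results are reported as percent growth, with values below 10 considered active.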 A number with no mark means an inactive call. Activity calls are given as the source filed them.
# System: SNB-75 CNS
# Experiment: NCI-60 one-dose screen, 48 h (100 = growth as untreated, 0 = no growth, -100 = all killed)
# Conditions: 10 µM unless noted
# Protocol: Growth inhibition of the SNB-75 human tumor cell line is measured as a screen for anti-cancer activity. Cells are grown in 96 well plates and exposed to the test compound for 48 hours. Compounds are tested at a single concentration, which is 10^-5 M for most compounds. The reported endpoint is percent growth (GI% or GIPRCNT), where numbers from 0 - 100% represent growth inhibition, and numbers from -100% - 0 represent cell death. For example, a value of 40 represents 60% growth inhibition. A value of 0 means no net growth occurred over the course of the experiment. A value of -40 indicates 40% of cells at the beginning of the experiment died by the end of the experiment. A value of -100 means all cells are dead at the end of the experiment.
# NCI-60 Human Tumor Cell Lines Screen was performed using the standard one-dose NCI protocol, which is described in more detail at https://dtp.cancer.gov/discovery_development/nci-60/default.htm.
# Compounds with GIPRCNT values below 10 were considered active. Activity score was based on GIPRCNT using the following formula: […]
# Score is 0 for GIPRCNT values of 100 or above, 50 for GIPRCNT values of 0, and 100 for GIPRCNT values of -100.
row,Structure (SMILES),growth
1,CCCn1cnc2c(c1=N)C(c1ccc(F)cc1)c1sc3c(F)cccc3c1O2 (stereo not given),26%
2,C=C(c1ccc(OC)c(/C=C/C(=O)c2ccc3c(c2)OCO3)c1)c1cc(OC)c(OC)c(OC)c1,5.07% (active)
3,Nn1c(=O)c(=O)[nH]c2c(cnn2-c2ccccc2)c1=O,92.5%
4,COc1ccc(Cn2cc(C(=O)N=Nc3c(O)[nH]c4c(C)cccc34)nn2)cc1,27.3%
5,O=C1c2ccccc2C(=O)C1c1ccc(Br)cc1,65%
6,CNC(C)[C@H]1CCC2C3CC=C4C(=O)[C@@H](NC(=O)C=C(C)C)CC[C@]4(C)C3CC[C@@]21C (stereo not given in full),22.5%
7,CCOC(=O)c1nn(CC(O)c2ccccc2)c(NC(=O)Nc2cccc(F)c2)c1C (stereo not given),108%
8,O=C(Cc1cccc(OC(F)(F)F)c1)Nc1ccc(CCCCc2nnc(NC(=O)Cc3ccccn3)s2)nn1,78.6%
9,CN1CCN(c2ccc(NC(=O)c3cncnc3Nc3ccc(OCc4cccc(F)c4)c(Cl)c3)cc2)CC1,68.3%
10,Oc1c(CN2CCOCC2)cc(COCc2ccccc2)c2cccnc12,49.5%
11,CC(=C(c1ccc(OCCN2CCCCC2)cc1)c1ccc(OCCN2CCCCC2)cc1)c1ccc(Cl)cc1,-97.3% (active)
12,N=C(N)c1ccc(-c2ccc(-c3ccccc3)s2)cc1,108%
13,C[C@H](CCCC(=O)NCC#CCN1CCN(C)CC1)[C@H]1CC[C@H]2[C@@H]3CC[C@@H]4CC(=O)CC[C@]4(C)[C@H]3CC[C@]12C,89.8%
14,CC(C)(C)n1cc(-c2ccnc(NCCCNS(=O)(=O)c3cccc4ccccc34)c2)c(-c2cccc(F)c2)n1,67.2%
15,CN(CCCNC(=O)CCOCCOCCOCCNC(=O)Cc1ccc2ccc3cccc4ccc1c2c34)CCCNc1cc(-c2ccc3ccccc3c2)nc2ccccc12,-95.7% (active)
16,O=C(/C=C/C12c3ccccc3C(c3ccccc31)C1C(=O)NC(=O)C12)c1ccc(Br)cc1 (stereo not given),55.7%
17,CC(=O)c1ccc(Nc2nccc(-c3ccc4ccccc4c3)n2)cc1,91.8%
18,COc1cc(-c2nc3c(ncc4ccc(=O)n(-c5ccccc5)c43)s2)cc(OC)c1OC,56%
19,COc1ccc(CCN(CC(=O)N(CC(N)=O)C2CCC[C@@H]2OCc2ccccc2)C(=O)CN(C(=O)CN(CCc2ccc(Cl)cc2)C(=O)CN(C(=O)CN(C)Cc2ccccc2F)[C@H](C)C2CCCCC2)[C@H](C)C2CCCCC2)cc1OC (stereo not given in full),53.5%
20,O=C(/C=C/c1ccc(Oc2ccc(Br)cc2)cc1)c1ccc(Br)cc1,90.7%

row,Structure (SMILES),growth
1,N=c1c(S(=O)(=O)c2ccccc2)cc2c(=O)n3ccccc3nc2n1CC1CCCO1 (stereo not given),73.9%
2,COc1cccc(NCc2nnc(Nc3ccc(Cl)cc3)c3ccccc23)c1,-6.06% (active)
3,Cc1cccc(-c2nc(Nc3ccc4ncsc4c3)c3ccccc3n2)n1,105%
4,COc1ccc(C2=CC(c3cc(OC)c(OC)c(OC)c3)n3ncnc3N2)cc1 (stereo not given),40.4%
5,O=C1c2ccccc2C(=O)c2c1cc1c(c2[N+](=O)[O-])OCO1,-13.4% (active)
6,Cc1ccc(-c2nc3nc(-c4ccccc4)nc(N4CCCN(S(C)(=O)=O)CC4)c3o2)cc1,17.4%
7,COc1ccc2c(c1)c(/C(O)=C1\COC(=O)C1=O)cn2Cc1ccc(F)cc1,104%
8,O=C(/C=C(O)/C=C/c1cccc2[nH]ccc12)/C=C/c1cccc2[nH]ccc12,92.2%
9,CCN1C(=O)N(CC)C2C1N=C(SCc1ccc(Cl)cc1)N2/N=C/C=C/c1ccccc1OC (stereo not given),50.1%
10,S=c1[nH]c(=S)c2c(-c3ccccc3)c(-c3ccccc3)oc2[nH]1,95.2%
11,CN1CCN(CCCOc2cccc3nc(Nc4ccc(F)c(F)c4)ccc23)CC1,-5.9% (active)
12,O=C1c2ccccc2C(=O)c2c1c(C(=O)NCc1ccccc1)c1ccccn21,94.9%
13,COC(=O)c1cc(Br)ccc1O,91.5%
14,CCOC(=O)c1c(C)nc2ccccc2c1/C=C/c1ccccc1,80.1%
15,O=c1c2c3c(sc2n2c(-c4cc(-c5ccccc5)no4)nnc2n1Cc1ccccc1)CCCC3,76.2%
16,Cc1ccc(C(=O)Nc2cccc(C#Cc3cccc4[nH]nc(N)c34)c2)cc1C(F)(F)F,88.4%
17,CN1CCN(C(=O)C(C)(C)c2ccc(C(=O)Nc3cn4cc(-c5ccncc5)ccc4n3)cc2)CC1,-5.48% (active)
18,C#COc1cccc(Nc2ncnc3cc(NC(=O)[C@@H](C)Cl)ccc23)c1,-7.9% [6.25 µM] (active)
19,Cn1cc(-c2ccc(-c3cn(C)c4ccc(Cl)cc34)[nH]2)c2cc(Cl)ccc21,-59.9% (active)
20,CN(C)CCCC1(c2ccc(F)cc2)OCc2cc(-c3ccc4cc[nH]c4c3)ccc21 (stereo not given),33.8%
